Results published in PubChem BioAssay.
“And” between values parts separate entries of the source, which are not always exact repeats. Identical values can stand only once. The source made the active and inactive calls.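 The calls were made as follows, unless noted: active = normalized viability below 100% at a tested concentration; inactive = the rest.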

How the values were obtained:
[1] = Wnt pathway potentiators raising nuclear beta-catenin – imaging, WNT3A-conditioned medium, mouse C2C12, NPC library, primary screen (AID 1117326; in the data active = nuclear beta-catenin stimulation mostly above about 4.2%, no sharp cut-off; inactive = mostly below about 10%); details: stronger effect = higher value
[2] = stimulators of insulin release from INS-1E, primary screen, cell-based, 5 mM glucose, NPC library (AID 1117329;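 active = compound raises insulin release from rat beta cells at 5 mM glucose, no numeric limit stated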); details: rat INS-1E insulin secretion, at 10 µM, stronger effect = higher value
[3] = growth inhibition of GSK3B-pretreated HCT116 cells – cell-based, CellTiter-Glo, 0.2 to 20 µM (AID 1117336;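 active = compounds lowering colon cancer cell viability after pretreatment blocking the GSK3B kinase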); details: HCT116 viability after GSK3B inhibitor, at 20 µM, stronger effect = higher value
[4] = inhibition of endothelial tube formation, primary screen, imaging, VEGF stimulated, CD31 staining, tube area, NPC library (AID 1117340;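 active = compound that reduces growth-factor-driven endothelial tube area in a mixed cell culture, no cutoff stated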); details: VEGF-stimulated ADSC/ECFC co-culture, at 10 µM, stronger effect = higher value
[5] = GLP1 release stimulators, primary, NCI-H716, NPC library (AID 1117341;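 active = compound raises GLP1 secretion from the human gut endocrine cells, with no numeric limit stated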); details: NCI-H716 cells, at 10 µM, stronger effect = higher value
[6] = HCT116 colon cancer cell growth inhibition, primary screen, CellTiter-Glo luminescence, NPC library (AID 1117342;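 active = compounds that lower survival of HCT116 colon cancer cells in the luminescence readout, no numeric limit stated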); details: at 20 µM (top of the series)
[7] = reduced SW480 viability measured with CellTiter-Glo, NPC library, primary (AID 1117343;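 active = compounds that lower viability of the colon cancer cells in the luminescence readout, with no numeric limit stated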); details: CellTiter-Glo luminescence; at 20 µM (top of the series) unless noted
[8] = NPC library primary testing for decreased DLD-1 cell viability via CellTiter-Glo (AID 1117346;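 active = compounds that lower survival of DLD-1 colon cancer cells in the luminescence readout, no cutoff given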); details: DLD-1 viability, CellTiter-Glo luminescence; at 20 µM (top of the series)
[9] = EMT-state selective cytotoxicity in co-culture – imaging, PC-3E GFP, TEM4-18 mCherry, primary screen (AID 1345086;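 active = compounds killing one labelled cell type while sparing the other, by normalised counts and ratio limits, not self-fluorescent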;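 as to all read-outs here: cells exposed to compound for 72 h before imaging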;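 as to red/green cell ratio (normalised): normalised mesenchymal count divided by normalised epithelial count so high means epithelial killing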); details: PC-3E GFP / TEM4-18 mCherry co-culture, imaging cell counts, at 1 µM; for red/green cell ratio (normalised): actives lie on both sides, counts scaled to control wells, 1 = unselective
[10] = P. berghei load reduction in hepatocytes – cell-based, HepG2, luciferase luminescence, HepG2 viability, primary screen (AID 624349; in the data active = parasite load remaining mostly below about 12%, no sharp cut-off; inactive = mostly above about 10%;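 also: 100% = mean of DMSO negative control wells on the same plate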); details: P. berghei liver stage in HepG2, luciferase luminescence, concentration not given here; parasite load remaining: stronger effect = lower value; viability: measured here: HepG2 viability without parasites
[11] = viability loss with induced miR-34 in A549 – imaging, A549 dox-inducible miR-34, nuclei and caspase counts, primary screen (AID 1347080;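 active = compounds whose cell count with miR-34 switched on is under 0.7 times the count with it off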); details: A549 miR-34 inducible, Hoechst nuclei count, 48 h
[12] = MELAS cybrid and Rieske KO viability enhancers – cell-based, MELAS cybrids, Rieske KO mouse fibroblasts, CellTiter-Glo, primary screen (AID 1508586;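 active = mean z-score across replicates of 1.96 or higher in either the MELAS or the Rieske mutant cell line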;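 also: z relative to plate mean and SD of compound and empty wells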); details: low glucose
[13] = drug combination growth inhibition, ovarian cancer – cell-based, oncology-focused library, rucaparib conditional, profiling panel (AID 1508598); details: patient-derived ovarian cancer cells, CellTiter-Glo viability, 144 h, stronger effect = lower value
[14] = compounds altering viability of human ES cells (AID 493140; call rule not given here;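 also: cells exposed to compounds for four days before counting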); details: human embryonic stem cell survival screen; stronger effect = higher value
[15] = target: NAD(+) hydrolase SARM1 (Homo sapiens) (UniProt Q6SZW1); experiment: blocking NAD cleavage by SARM1 SAM-TIR – cell lysate, NAD-Glo luminescence (AID 1508614;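 active = compound whose remaining NAD level is above about 45 nM, limit read from the data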;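 also: higher remaining NAD means stronger inhibition of SARM1 NADase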); details: SAM-TIR HEK293T lysate NADase, at 1 µM, stronger effect = higher value
[16] = measured here: epithelial PC-3E GFP cell survival
[17] = measured here: mesenchymal TEM4-18 mCherry cell survival
[18] = stronger effect = lower value, cell number ratio, induced over uninduced
[19] = measured here: relative caspase fold change +Dox/-Dox
[20] = measured here: total cells with miR-34 induction, stronger effect = lower value
[21] = measured here: total cells without miR-34 induction
[22] = MELAS cybrid survival, CellTiter-Glo 48 h, stronger effect = higher value
[23] = Rieske KO mouse fibroblast survival, CellTiter-Glo 72 h

Sequence of NAD(+) hydrolase SARM1 (Homo sapiens) (Q6SZW1 whole entry, looked up): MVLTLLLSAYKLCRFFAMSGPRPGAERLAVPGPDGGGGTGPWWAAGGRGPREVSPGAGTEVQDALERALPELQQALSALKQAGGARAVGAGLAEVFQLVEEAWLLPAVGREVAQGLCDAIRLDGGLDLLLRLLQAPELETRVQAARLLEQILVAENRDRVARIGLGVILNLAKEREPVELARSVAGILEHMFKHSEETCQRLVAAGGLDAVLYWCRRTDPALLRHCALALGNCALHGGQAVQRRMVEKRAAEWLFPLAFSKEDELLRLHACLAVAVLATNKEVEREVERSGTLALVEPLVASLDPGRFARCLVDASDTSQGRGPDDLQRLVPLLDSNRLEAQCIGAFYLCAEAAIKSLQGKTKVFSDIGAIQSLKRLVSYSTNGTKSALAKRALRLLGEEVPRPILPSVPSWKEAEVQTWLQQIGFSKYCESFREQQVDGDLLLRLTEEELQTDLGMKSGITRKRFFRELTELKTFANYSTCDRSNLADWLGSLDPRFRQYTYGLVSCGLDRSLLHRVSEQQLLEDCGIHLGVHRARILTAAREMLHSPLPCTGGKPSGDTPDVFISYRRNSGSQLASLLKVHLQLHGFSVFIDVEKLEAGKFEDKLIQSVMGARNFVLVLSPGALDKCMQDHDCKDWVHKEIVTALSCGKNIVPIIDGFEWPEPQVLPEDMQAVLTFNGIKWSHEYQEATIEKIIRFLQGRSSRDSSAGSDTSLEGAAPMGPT

C[C@H]1[C@H](NC(=O)/C(=N/OC(C)(C)C(=O)O)c2csc(N)n2)C(=O)N1S(=O)(=O)O (stereo in doubt)
inactive: nuclear beta-catenin stimulation ([1]; at 10 µM) 5% | insulin secretion stimulation [2] 0.1% | viability decrease [3] -16.4% | tube area decrease [4] 11.9% | GLP1 secretion stimulation [5] -1.9% | inhibition of viability [6] 0.97% | viability decrease (inhibition) [7] 25.1% | viability decrease (inhibition) [8] -11.3% | red/green cell ratio (normalised) [9] 1.32
-0.4%: nuclear beta-catenin stimulation ([1]; stimulation, at 2 µM)
0.82: normalised cell number [9, 16]
1.08: normalised cell number [9, 17]

CN(N=O)C(=O)N[C@@H]1[C@@H](O)[C@H](O)[C@@H](CO)O[C@@H]1O
1.24 and 1.12: fold change [11, 19]
1.08: normalised cell number [9, 17]
97.3% and 74.3% and 97.4%: viability [10]
0.95: normalised cell number [9, 16]
inactive: parasite load remaining [10] 90.3% and 138% and 42.6% | nuclear beta-catenin stimulation ([1]; at 10 µM) 0.9% | insulin secretion stimulation [2] 0.5% | viability decrease [3] -5.6% | tube area decrease [4] 10.3% | GLP1 secretion stimulation [5] 0.8% | inhibition of viability [6] -6.13% | viability decrease (inhibition) [7] 42% | viability decrease (inhibition) [8] -37.7% | red/green cell ratio (normalised) [9] 1.14 | fold change [11, 18] 0.837 and 0.877 | z-score [12, 22] 0.426 | viability ([13]; at 0.000305 µM, OCI-C5x cells, with rucaparib 10 µM, 100% = cells with rucaparib alone) 107% | viability ([13]; at 0.000305 µM, OCI-C5x cells, without rucaparib) 111% | viability ([13]; at 0.000305 µM, OCI-P5x cells, with rucaparib 20 µM, 100% = cells with rucaparib alone) 108% | viability ([13]; at 0.000305 µM, OCI-P5x cells, without rucaparib) 121% | viability ([13]; at 0.00122 µM, OCI-C5x cells, with rucaparib 10 µM, 100% = cells with rucaparib alone) 110% | viability ([13]; at 0.00122 µM, OCI-C5x cells, without rucaparib) 114% | viability ([13]; at 0.00122 µM, OCI-P5x cells, with rucaparib 20 µM, 100% = cells with rucaparib alone) 101% | viability ([13]; at 0.00122 µM, OCI-P5x cells, without rucaparib) 115% | viability ([13]; at 0.00488 µM, OCI-C5x cells, with rucaparib 10 µM, 100% = cells with rucaparib alone) 102% | viability ([13]; at 0.00488 µM, OCI-C5x cells, without rucaparib) 121% | viability ([13]; at 0.00488 µM, OCI-P5x cells, without rucaparib) 113% | viability ([13]; at 0.0195 µM, OCI-C5x cells, with rucaparib 10 µM, 100% = cells with rucaparib alone) 111% | viability ([13]; at 0.0195 µM, OCI-C5x cells, without rucaparib) 114% | viability ([13]; at 0.0195 µM, OCI-P5x cells, with rucaparib 20 µM, 100% = cells with rucaparib alone) 100% | viability ([13]; at 0.0195 µM, OCI-P5x cells, without rucaparib) 116% | viability ([13]; at 0.0781 µM, OCI-C5x cells, with rucaparib 10 µM, 100% = cells with rucaparib alone) 106% | viability ([13]; at 0.0781 µM, OCI-C5x cells, without rucaparib) 122% | viability ([13]; at 0.0781 µM, OCI-P5x cells, with rucaparib 20 µM, 100% = cells with rucaparib alone) 104% | viability ([13]; at 0.0781 µM, OCI-P5x cells, without rucaparib) 112% | viability ([13]; at 0.313 µM, OCI-C5x cells, with rucaparib 10 µM, 100% = cells with rucaparib alone) 106% | viability ([13]; at 0.313 µM, OCI-C5x cells, without rucaparib) 126% | viability ([13]; at 0.313 µM, OCI-P5x cells, without rucaparib) 113% | viability ([13]; at 1.25 µM, OCI-C5x cells, without rucaparib) 109% | viability ([13]; at 1.25 µM, OCI-P5x cells, without rucaparib) 105% | viability ([13]; at 5 µM, OCI-C5x cells, with rucaparib 10 µM, 100% = cells with rucaparib alone) 103% | viability ([13]; at 5 µM, OCI-C5x cells, without rucaparib) 101%
0.385: z-score [12, 23]
8550 and 11000: cell count [11, 20]
2.9%: nuclear beta-catenin stimulation ([1]; stimulation, at 2 µM)
active: viability ([13]; at 0.00488 µM, OCI-P5x cells, with rucaparib 20 µM, 100% = cells with rucaparib alone) 97.2% | viability ([13]; at 0.313 µM, OCI-P5x cells, with rucaparib 20 µM, 100% = cells with rucaparib alone) 98.9% | viability ([13]; at 1.25 µM, OCI-C5x cells, with rucaparib 10 µM, 100% = cells with rucaparib alone) 97.9% | viability ([13]; at 1.25 µM, OCI-P5x cells, with rucaparib 20 µM, 100% = cells with rucaparib alone) 87.8% | viability ([13]; at 5 µM, OCI-P5x cells, with rucaparib 20 µM, 100% = cells with rucaparib alone) 87.3% | viability ([13]; at 5 µM, OCI-P5x cells, without rucaparib) 98.1%
10200 and 12600: cell count [11, 21]

C#CCN(C)CCCOc1ccc(Cl)cc1Cl
9600 and 8700 and 8160: cell count [11, 20]
-0.5%: nuclear beta-catenin stimulation ([1]; stimulation, at 2 µM)
0.294: z-score [12, 23]
9370 and 9480 and 9800: cell count [11, 21]
1.14: normalised cell number [9, 16] | normalised cell number [9, 17]
0.924 and 0.754 and 1.44: fold change [11, 19]
inactive: survival [14] 8.67 | parasite load remaining [10] 88.7% and 89.7% | nuclear beta-catenin stimulation ([1]; at 10 µM) 0.3% | insulin secretion stimulation [2] -2.3% | viability decrease [3] -91.8% | tube area decrease [4] 22.3% | GLP1 secretion stimulation [5] -0.5% | inhibition of viability [6] 2.63% | viability decrease (inhibition) [7] 48.3% | viability decrease (inhibition) [8] 13.7% | red/green cell ratio (normalised) [9] 1 | fold change [11, 18] 1.02 and 0.917 and 0.833 | z-score [12, 22] 0.667 | remaining NAD [15] 10 nM
100% and 71.8%: viability [10]
